Results published in the supplement of paper PMC10849652.
Of roughly 7,900 targets only a part is listed; those with a hit were picked by preference. About 0.6% of all pairs of compound and target were hits.

Legend:
Experiment in all cases: log2 fold change, soluble protein after heating vs DMSO (PISA); higher = thermal stabilisation; K562 cells, 10 uM, 30 min; active = over 0.2 and 3.5 SD of the protein, either way, in both replicates (recomputed)
[1] = compound: C1=CC=C(C=C1)[C@H](COC2=CC3=C(C=C2)NC(=O)N3)NC(=O)C4=CC=CN(C4=O)CC5=CC(=C(C=C5)F)F
How it was run: (§1)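 For each measurement, 10 μM compound was applied for 30 min to K562 cells at 2×10^6 cells/mL. Aliquots were heated for 3 min across 48°C-58°C, pooled, and extracted in PBS with 0.5% NP-40 at 4°C; the supernatant after 21,000xg for 90 min was soluble protein. This was quantified by TMTpro 16plex LC-MS/MS with channel sums equalised, and thermal stability was reported relative to control samples from duplicates, on a log2 fold-change scale.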

[2] = compound: CC1=C(SC2=C1C(=N[C@H](C3=NN=C(N32)C)CC(=O)N)C4=CC=C(C=C4)Cl)C
How it was run: as §1

[3] = compound: CC1=C2C(=CC=C1)N=C(N(C2=O)C3=CC=CC=C3C)CN4C=NC5=C(N=CN=C54)N
How it was run: as §1

[4] = compound: Cc1sc2c(c1C)C(c1ccc(Cl)cc1)=N[C@@H](CC(=O)OC(C)(C)C)c1nnc(C)n1-2
How it was run: as §1

[5] = compound: c1ccc([C@@H]2C[C@H]2NC2CCNCC2)cc1
How it was run: as §1

Measured: log2 fold change

GUK1 isoform 2 (UniProt Q16774)
inactive: [1] -0.042 | [2] 0.003 | [3] 0.084 | [4] -0.021 | [5] 0.031

ICAM1 (UniProt P05362)
inactive: [1] -0.005 | [2] 0.021 | [3] 0.049 | [4] 0.012 | [5] 0.031

HNRNPC isoform 2 (UniProt P07910)
Chain of UniProt P07910 (P07910 whole entry, looked up): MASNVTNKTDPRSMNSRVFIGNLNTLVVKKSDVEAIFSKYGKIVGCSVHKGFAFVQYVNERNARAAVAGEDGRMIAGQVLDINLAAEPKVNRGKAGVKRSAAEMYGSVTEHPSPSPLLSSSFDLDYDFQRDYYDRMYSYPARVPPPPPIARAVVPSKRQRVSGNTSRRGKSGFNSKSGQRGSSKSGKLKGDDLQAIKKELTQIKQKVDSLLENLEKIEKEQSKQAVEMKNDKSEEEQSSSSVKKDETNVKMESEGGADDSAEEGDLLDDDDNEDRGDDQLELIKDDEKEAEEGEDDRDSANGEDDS
inactive: [1] 0.102 | [2] -0.441 | [3] -0.171 | [4] 0.07 | [5] 0.139

GLA (UniProt P06280)
Chain of UniProt P06280 (P06280 whole entry, looked up): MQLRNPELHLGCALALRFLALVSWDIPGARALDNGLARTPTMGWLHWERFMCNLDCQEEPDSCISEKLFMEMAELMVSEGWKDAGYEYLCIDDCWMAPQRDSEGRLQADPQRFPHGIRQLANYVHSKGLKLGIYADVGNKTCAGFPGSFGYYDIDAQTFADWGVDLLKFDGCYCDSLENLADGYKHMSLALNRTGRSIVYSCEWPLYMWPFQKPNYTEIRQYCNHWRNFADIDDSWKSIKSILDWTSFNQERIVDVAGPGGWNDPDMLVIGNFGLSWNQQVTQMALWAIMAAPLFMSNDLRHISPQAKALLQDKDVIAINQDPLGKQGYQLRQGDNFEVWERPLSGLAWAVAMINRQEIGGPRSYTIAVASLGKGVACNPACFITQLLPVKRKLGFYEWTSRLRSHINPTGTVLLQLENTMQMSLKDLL
inactive: [1] 0.019 | [2] -0.019 | [3] -0.01 | [4] 0.007 | [5] 0.017

FNTB (UniProt P49356)
Chain of UniProt P49356 (P49356 whole entry, looked up): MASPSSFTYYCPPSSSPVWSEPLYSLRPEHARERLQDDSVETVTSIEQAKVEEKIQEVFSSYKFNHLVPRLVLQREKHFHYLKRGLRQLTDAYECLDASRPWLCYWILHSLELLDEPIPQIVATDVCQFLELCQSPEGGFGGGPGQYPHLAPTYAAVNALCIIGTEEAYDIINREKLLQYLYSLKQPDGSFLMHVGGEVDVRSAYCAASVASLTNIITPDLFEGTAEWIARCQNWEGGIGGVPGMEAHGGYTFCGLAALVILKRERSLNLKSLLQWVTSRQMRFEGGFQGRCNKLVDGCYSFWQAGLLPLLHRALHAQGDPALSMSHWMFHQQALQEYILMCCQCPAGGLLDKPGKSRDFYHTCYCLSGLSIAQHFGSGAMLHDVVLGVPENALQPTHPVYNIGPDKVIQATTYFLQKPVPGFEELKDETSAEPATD
inactive: [1] -0.034 | [2] 0.401 | [3] -0.017 | [4] 0.269 | [5] -0.044

IFT74 (UniProt Q96LB3)
Chain of UniProt Q96LB3 (Q96LB3 whole entry, looked up): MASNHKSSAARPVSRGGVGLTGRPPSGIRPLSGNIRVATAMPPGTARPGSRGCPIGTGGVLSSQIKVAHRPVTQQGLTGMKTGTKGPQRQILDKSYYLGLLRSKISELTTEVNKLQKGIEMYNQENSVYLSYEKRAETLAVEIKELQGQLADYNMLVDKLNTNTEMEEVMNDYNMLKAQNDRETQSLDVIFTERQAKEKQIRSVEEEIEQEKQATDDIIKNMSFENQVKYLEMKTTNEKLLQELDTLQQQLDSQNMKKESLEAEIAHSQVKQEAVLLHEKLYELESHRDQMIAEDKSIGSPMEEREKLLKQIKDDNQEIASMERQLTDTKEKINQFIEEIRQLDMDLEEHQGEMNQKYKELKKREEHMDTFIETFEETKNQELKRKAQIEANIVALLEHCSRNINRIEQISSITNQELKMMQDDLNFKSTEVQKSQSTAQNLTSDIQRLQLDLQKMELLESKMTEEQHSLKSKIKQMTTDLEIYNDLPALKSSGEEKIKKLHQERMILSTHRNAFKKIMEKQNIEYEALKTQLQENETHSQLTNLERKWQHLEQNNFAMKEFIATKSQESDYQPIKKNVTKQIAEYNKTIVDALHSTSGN
inactive: [1] 0.134 | [2] 0.11 | [3] 0.163 | [4] 0.003 | [5] -0.069

GLIPR2 (UniProt Q9H4G4)
inactive: [1] -0.092 | [2] -0.091 | [3] -0.009 | [4] 0.028 | [5] -0.017

HMGB3 (UniProt O15347)
inactive: [1] -0.005 | [2] 0.022 | [3] -0.03 | [4] -0.055 | [5] -0.033

GALNT2 (UniProt Q10471)
inactive: [1] 0.008 | [2] 0.057 | [3] 0.001 | [4] 0.007 | [5] -0.004

GHDC (UniProt Q8N2G8)
inactive: [1] 0.061 | [2] 0.016 | [3] 0.022 | [4] 0.031 | [5] -0.019

GDE1 (UniProt Q9NZC3)
inactive: [1] -0.019 | [2] 0.037 | [3] 0.025 | [4] -0.078 | [5] -0.055

FKBP7 (UniProt Q9Y680)
inactive: [1] -0.027 | [2] 0.005 | [3] 0.091 | [4] 0.009 | [5] 0.102

FMC1 (UniProt Q96HJ9)
inactive: [1] 0.009 | [2] 0.06 | [3] 0.044 | [4] 0 | [5] -0.002

GTF2B (UniProt Q00403)
inactive: [1] -0.036 | [2] 0.007 | [3] 0.154 | [4] 0.017 | [5] -0.002

GALNT4 (UniProt Q8N4A0)
Chain of UniProt Q8N4A0 (Q8N4A0 whole entry, looked up): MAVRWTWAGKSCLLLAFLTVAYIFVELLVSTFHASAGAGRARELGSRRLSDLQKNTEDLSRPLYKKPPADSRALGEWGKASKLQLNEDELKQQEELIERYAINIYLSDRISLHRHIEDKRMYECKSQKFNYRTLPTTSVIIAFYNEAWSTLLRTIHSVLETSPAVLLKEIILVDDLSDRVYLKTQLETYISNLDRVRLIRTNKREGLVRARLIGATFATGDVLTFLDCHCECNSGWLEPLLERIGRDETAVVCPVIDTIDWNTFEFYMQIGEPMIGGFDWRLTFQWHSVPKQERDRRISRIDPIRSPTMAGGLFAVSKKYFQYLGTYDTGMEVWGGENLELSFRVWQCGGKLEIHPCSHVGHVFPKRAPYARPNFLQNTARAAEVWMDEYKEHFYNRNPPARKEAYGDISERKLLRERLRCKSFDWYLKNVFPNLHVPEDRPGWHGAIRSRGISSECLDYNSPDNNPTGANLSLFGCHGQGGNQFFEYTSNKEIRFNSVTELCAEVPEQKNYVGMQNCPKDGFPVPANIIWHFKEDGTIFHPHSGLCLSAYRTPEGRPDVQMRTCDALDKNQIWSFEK
inactive: [1] 0.007 | [2] 0.062 | [3] 0.109 | [4] -0.033 | [5] -0.002

GYG1 (UniProt P46976)
inactive: [1] 0.02 | [2] -0.077 | [3] -0.046 | [4] -0.008 | [5] -0.019

GSK3A (UniProt P49840)
Chain of UniProt P49840 (P49840 whole entry, looked up): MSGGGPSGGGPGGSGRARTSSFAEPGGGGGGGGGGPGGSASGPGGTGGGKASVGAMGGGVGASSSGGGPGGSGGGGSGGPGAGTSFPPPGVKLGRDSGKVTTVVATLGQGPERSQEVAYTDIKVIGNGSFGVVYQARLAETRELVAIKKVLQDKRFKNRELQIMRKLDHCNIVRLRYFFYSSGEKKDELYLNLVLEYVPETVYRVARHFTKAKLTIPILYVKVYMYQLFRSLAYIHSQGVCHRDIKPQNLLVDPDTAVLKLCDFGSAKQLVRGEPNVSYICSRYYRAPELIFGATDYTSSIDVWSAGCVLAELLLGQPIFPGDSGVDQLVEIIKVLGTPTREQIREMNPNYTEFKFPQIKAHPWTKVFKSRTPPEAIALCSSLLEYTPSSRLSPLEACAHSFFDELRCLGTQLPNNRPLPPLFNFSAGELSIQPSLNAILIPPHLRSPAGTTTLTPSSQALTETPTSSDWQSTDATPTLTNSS
inactive: [1] 0.006 | [2] 0.099 | [3] 0.02 | [4] -0.014 | [5] -0.034

GBA2 (UniProt Q9HCG7)
inactive: [1] 0.099 | [2] 0.012 | [3] 0.017 | [4] 0.034 | [5] 0.023

ICMT (UniProt O60725)
Chain of UniProt O60725 (O60725 whole entry, looked up): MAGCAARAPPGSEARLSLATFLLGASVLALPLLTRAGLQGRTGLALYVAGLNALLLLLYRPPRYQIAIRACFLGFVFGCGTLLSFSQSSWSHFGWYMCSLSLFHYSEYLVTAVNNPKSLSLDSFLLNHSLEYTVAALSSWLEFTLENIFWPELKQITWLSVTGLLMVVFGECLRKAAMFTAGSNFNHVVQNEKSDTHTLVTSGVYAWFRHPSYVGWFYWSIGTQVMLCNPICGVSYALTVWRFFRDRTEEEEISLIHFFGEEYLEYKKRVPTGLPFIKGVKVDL
inactive: [1] 0.047 | [3] 0.115 | [4] 0.07

HS1BP3 (UniProt Q53T59)
inactive: [1] -0.046 | [2] 0.087 | [3] -0.001 | [5] -0.203

FMR1 (UniProt Q06787)
inactive: [2] -0.237 | [5] -0.038

HIST2H3A (UniProt Q71DI3)
inactive: [1] 0.068 | [2] -0.153 | [3] -0.266 | [4] -0.221 | [5] 0.192

GREB1 (UniProt Q4ZG55)
inactive: [2] 0.095 | [3] 0.175 | [4] 0.037 | [5] -0.1

GMEB2 (UniProt Q9UKD1)
Chain of UniProt Q9UKD1 (Q9UKD1 whole entry, looked up): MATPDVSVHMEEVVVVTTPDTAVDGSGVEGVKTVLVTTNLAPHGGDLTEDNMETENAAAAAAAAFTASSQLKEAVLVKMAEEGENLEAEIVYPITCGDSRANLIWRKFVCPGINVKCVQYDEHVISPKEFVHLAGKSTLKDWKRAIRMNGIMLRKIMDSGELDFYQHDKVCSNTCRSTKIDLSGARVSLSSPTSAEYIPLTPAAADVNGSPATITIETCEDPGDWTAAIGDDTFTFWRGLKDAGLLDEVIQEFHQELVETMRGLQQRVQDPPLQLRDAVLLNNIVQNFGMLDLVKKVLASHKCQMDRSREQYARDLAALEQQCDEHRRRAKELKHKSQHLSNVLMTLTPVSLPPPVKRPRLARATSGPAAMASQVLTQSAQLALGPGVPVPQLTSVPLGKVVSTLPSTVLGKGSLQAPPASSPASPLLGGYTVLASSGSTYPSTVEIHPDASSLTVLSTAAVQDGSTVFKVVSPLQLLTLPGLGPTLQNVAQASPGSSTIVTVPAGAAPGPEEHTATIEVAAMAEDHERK
inactive: [1] 0.037 | [2] 0.073 | [3] 0.068 | [4] -0.007 | [5] -0.016

GLS (UniProt O94925)
Chain of UniProt O94925 (O94925 whole entry, looked up): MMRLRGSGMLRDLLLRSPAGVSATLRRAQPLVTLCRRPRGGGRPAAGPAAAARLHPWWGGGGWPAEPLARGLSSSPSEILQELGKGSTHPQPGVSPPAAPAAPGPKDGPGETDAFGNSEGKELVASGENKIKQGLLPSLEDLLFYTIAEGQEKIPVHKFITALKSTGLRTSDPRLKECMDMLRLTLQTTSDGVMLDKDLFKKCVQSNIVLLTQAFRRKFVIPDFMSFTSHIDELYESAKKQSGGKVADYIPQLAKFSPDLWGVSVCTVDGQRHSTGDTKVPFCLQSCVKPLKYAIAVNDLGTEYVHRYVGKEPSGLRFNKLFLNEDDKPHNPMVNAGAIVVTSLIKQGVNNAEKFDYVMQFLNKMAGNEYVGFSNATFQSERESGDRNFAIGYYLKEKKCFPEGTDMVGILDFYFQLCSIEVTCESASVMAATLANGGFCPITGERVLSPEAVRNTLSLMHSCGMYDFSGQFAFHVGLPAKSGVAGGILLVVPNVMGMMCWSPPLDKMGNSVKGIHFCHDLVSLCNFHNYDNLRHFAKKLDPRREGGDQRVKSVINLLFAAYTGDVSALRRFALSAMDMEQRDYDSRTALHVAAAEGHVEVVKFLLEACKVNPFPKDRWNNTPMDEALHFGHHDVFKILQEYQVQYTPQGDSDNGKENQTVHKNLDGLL
inactive: [1] -0.022 | [2] 0.114 | [3] 0.138 | [4] 0.013 | [5] 0.082

GAB2 (UniProt Q9UQC2)
Chain of UniProt Q9UQC2 (Q9UQC2 whole entry, looked up): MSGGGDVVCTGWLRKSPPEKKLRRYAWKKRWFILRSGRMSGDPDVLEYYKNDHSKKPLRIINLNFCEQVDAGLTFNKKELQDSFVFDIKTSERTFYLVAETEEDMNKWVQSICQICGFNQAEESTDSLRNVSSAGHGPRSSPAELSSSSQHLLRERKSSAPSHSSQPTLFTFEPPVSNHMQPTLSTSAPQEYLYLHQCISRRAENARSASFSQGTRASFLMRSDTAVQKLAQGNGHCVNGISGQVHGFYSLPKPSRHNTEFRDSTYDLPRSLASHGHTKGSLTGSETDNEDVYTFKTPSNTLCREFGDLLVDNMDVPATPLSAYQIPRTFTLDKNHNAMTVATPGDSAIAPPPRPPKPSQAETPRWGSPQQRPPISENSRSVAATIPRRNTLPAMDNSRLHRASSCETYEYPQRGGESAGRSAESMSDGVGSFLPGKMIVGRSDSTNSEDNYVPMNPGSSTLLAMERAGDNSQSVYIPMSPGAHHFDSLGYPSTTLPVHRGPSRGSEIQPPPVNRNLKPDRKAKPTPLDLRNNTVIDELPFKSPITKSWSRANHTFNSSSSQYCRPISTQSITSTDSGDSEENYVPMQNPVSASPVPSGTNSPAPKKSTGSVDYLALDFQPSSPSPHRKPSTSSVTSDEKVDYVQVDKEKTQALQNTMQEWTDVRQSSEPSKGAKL
inactive: [2] 0.153 | [3] -0.059 | [4] 0.396 | [5] -0.034
